We go through eight molecules from PubChem BioAssay AID2763 (National Center for Advancing Translational Sciences (NCATS), 2010).

Records with an inconclusive call do not appear. Active and inactive are the calls of the source. The call rests on the fitted dose curve; in most records, active means well fitted inhibition curve with a large enough effect; inconclusive means small, poorly fitted or top-dose-only effect, or effect the other way; inactive means no such curve, though single readings can be large or run the other way.
Potency means the concentration at half of the fitted maximal effect.

A short description of the assay: Concentration response confirmation VP16 counterscreen for inhibitors of ROR gamma transcriptional activity. Further: nearly all actives have a fitted effect of over 70% in size. The conditions noted are these: Drosophila S2 Gal4-VP16 UAS-luciferase, luminescence, 20 h; series mostly up to 46.1 µM. The source says:
NIH Molecular Libraries Probe Production Network [MLPCN] NIH Chemical Genomics Center [NCGC] MLPCN Grant: R03 DA026211-01 Assay Provider: Dan Littman, New York University Assay Overview: The retinoic acid-related orphan receptor (ROR) gamma is a transcription factor that has a central role in the differentiation of Th17 cells, a subset of T helper cells that secrete the inflammatory cytokines IL-17, IL-17F, and IL-22. Th17 cells have been implicated in graft versus host disease, autoimmune disease and asthma. ROR gamma is induced in naive T helper cells in the presence of TGF-beta combined with IL-6, IL-21, or IL-23, and thereafter directs the expression of the Th17 lineage cytokines. To identify nonspecific inhibitors, a Drosophila Schneider cell line was stably transfected with two vectors: a gene expressing a fusion of the Gal4 DNA binding domain and the transactivation domain of the viral transcription factor VP16, under the control of the metallothionine promoter and a Photinus luciferase reporter regulated by the Gal4 binding site enhancer, UAS. […] Small molecule inhibitors that inhibit components common to the RORgt and VP16 assays, such as the Gal4 DNA binding domain or the UAS luciferase reporter, will be active in both assays and thus scored as nonspecific.
Assay Protocol Summary: For screening, 600 cells in 4 uL/well were dispensed into white solid 1536-well plates (Grenier) using a solenoid-based dispenser. Following transfer of 23 nL compound or DMSO vehicle by a pin tool, the plates were incubated 1 hr at ambient temperature, and 1 uL/well copper sulfate (700 uM final concentration) was added. The plates were centrifuged 15 s at 1000 RPM and incubated 20 hr at ambient temperature. After addition of 1.5 uL Photinus luciferase detection reagent, the plates were incubated 10 min at ambient temperature and then read by an ViewLux (Perkin Elmer) to detect luminescence.
Take `O=C(c1ccco1)c1cn(Cc2ccccc2Cl)c2ccccc12`: the Potency entry was “inactive”.
Regarding `Cc1cc(S(=O)(=O)NC(C)C)ccc1OCC(=O)N1CCN(Cc2ccc3c(c2)OCO3)CC1`, the Potency was 11.2 µM (active).
Take `OC(COCc1ccc(Cl)cc1)CN1CC=C(c2ccccc2)CC1` (stereo not drawn): the Potency entry is “inactive”.
In the case of `O=C(Nc1ncc(Cc2ccccc2)s1)C1=NCCN1` it was 19.9 µM (active); in that of `CCCCNS(=O)(=O)c1ccc(OCC(=O)N2CCN(Cc3ccc4c(c3)OCO4)CC2)cc1`, 22.3 µM (active).
In the case of `CCCNS(=O)(=O)c1ccc(OCC(=O)N2CCN(Cc3ccc4c(c3)OCO4)CC2)cc1` it was 25 µM (active).
In the case of `Cn1ncnc2c(=O)n(C)c(=O)nc1-2`, the Potency was 0.445 µM (active).
Consider `COc1cc(C(=O)N/N=C/C23CC[C@@H](O)CC2(O)CC[C@@H]2[C@@H]3CCC3(C)C(C4=CC(=O)OC4)CCC23O)ccc1O` (stereo partly drawn), for which the Potency result is “inactive”.
